# Measured values: the supplement of paper PMC7380943
# Tested on: CLZ3 (HCA2 human fibroblast dual HR-NHEJ reporter)
# Assay: NHEJ repair efficiency (GFP+ cells) relative to control (log10 fold); higher = more non-homologous end joining
# Conditions: 5 µM; doxycycline 0.5 ug/mL
# 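Further: compound given one day ahead of doxycycline, which switches on I-SceI endonuclease to cut the chromosomally integrated reporter and create DSBs.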
row,Compound,NHEJ repair efficiency (log10)
1,COc1ccc(-c2cc(=O)c3c(OC)c(OC)c(OC)c(OC)c3o2)cc1 [Tangeretin],-0.13
2,COc1ccc(/C=C/C(=O)O)cc1O [Isoferulic Acid],-0.101
3,C/C=C(/C)C(=O)OC(C)(C)[C@@H]1Cc2c(ccc3ccc(=O)oc23)O1 [Columbianadin],-0.0553
4,C[C@@H]1C(=O)O[C@H]2C[C@@]34O[C@@H]5OC(=O)[C@H](O)[C@@]56[C@H](C(C)(C)C)[C@H](O)C(OC3=O)[C@]64[C@]21O (some centres undefined) [Ginkgolide J],0.0205
5,C=C1[C@H]2CC[C@]3([C@@H]1O)[C@H]1C[C@@H]4C5(C)CCCC4([C@@H]1N(CC)C5)[C@@H]3[C@H]2O [Denudatine],-0.089
6,"O=C(/C=C/c1ccc(O)c(O)c1)O[C@@H]1C[C@@](OC(=O)/C=C/c2ccc(O)c(O)c2)(C(=O)O)C[C@@H](O)[C@@H]1O [Cynarin (1,5-Di-O-caffeoylquinic acid)]",0.0398
7,Nc1ncnc2c1ncn2[C@@H]1O[C@H](CO)C[C@H]1O [Cordycepin],0.007
8,COc1cc2ccc(=O)oc2c(O[C@@H]2O[C@H](CO)[C@@H](O)[C@H](O)[C@H]2O)c1O [Fraxin;Fraxoside; Paviin],0.0655
9,O=C(O)c1cc(O)c2c(c1)[C@@H]([C@H]1c3cc(C(=O)O)cc(O)c3C(=O)c3c(O[C@@H]4O[C@H](CO)[C@@H](O)[C@H](O)[C@H]4O)cccc31)c1cccc(O[C@@H]3O[C@H](CO)[C@@H](O)[C@H](O)[C@H]3O)c1C2=O [Sennoside B],-0.162
